Values joined by “and” are separate entries in the source; they are usually repeats but may differ in a detail not shown here. Equal entries are not always repeated. Compounds without any hit were thinned out: in the full panel of roughly 83,000, 20% have a hit.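 Testing used 96-well plates and a 48-hour single-concentration exposure. Example: -40 means 40% of the starting cells died.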
How the values were obtained:
Experiment in all cases: NCI-60 one-dose screen, 48 h (100 = growth as untreated, 0 = no growth, -100 = all killed)
Conditions in all cases: 10 µM unless noted; active = growth percent below 10; inactive = the rest
NCI-H23 lung = tested on: NCI-H23 lung
NCI-H226 lung = tested on: NCI-H226 lung
NCI-H322M lung = tested on: NCI-H322M lung
NCI-H460 lung = tested on: NCI-H460 lung
HOP-92 NSCLC = tested on: HOP-92 NSCLC
NCI-H522 lung = tested on: NCI-H522 lung
A549/ATCC NSCLC = tested on: A549/ATCC NSCLC
786-0 renal = tested on: 786-0 renal
COLO 205 colon = tested on: COLO 205 colon
HOP-62 NSCLC = tested on: HOP-62 NSCLC

Measured: growth

O=C1C=C(N2CC2)c2ccccc2C1=O
inactive: NCI-H23 lung 41.4% | NCI-H226 lung 92% | NCI-H322M lung 91.1% | NCI-H460 lung 23.2% | HOP-92 NSCLC 119% | NCI-H522 lung 52.7% | A549/ATCC NSCLC 54.3% | 786-0 renal 104% | COLO 205 colon 94.3%

C/C(=C(\c1ccc(OCCN2CCOCC2)cc1)c1ccc(OC(=O)Cc2ccccc2)cc1)c1ccc(Cl)cc1
inactive: NCI-H23 lung 86% | NCI-H226 lung 103% | NCI-H322M lung 90.6% | NCI-H460 lung 97.6% | HOP-92 NSCLC 70% | NCI-H522 lung 72.9% | A549/ATCC NSCLC 90.4% | 786-0 renal 77.7% | COLO 205 colon 106%

CC1=CC(=O)CCC12CCOC2=O (stereo not given)
inactive: NCI-H23 lung 102% | NCI-H226 lung 101% | NCI-H322M lung 96.4% | NCI-H460 lung 102% | HOP-92 NSCLC 102% | A549/ATCC NSCLC 97.8% | 786-0 renal 93.9% | COLO 205 colon 116%

CC(Oc1ccc(-c2ccccc2)cc1)C(=O)O (stereo not given)
inactive: NCI-H23 lung 106% | NCI-H226 lung 95.5% | NCI-H322M lung 102% | NCI-H460 lung 103% | NCI-H522 lung 99.8% | A549/ATCC NSCLC 96.5% | 786-0 renal 101% | COLO 205 colon 102%

COC(=O)C1=CO[C@@H](C)[C@@H]2CN3CCc4c([nH]c5cc(OC)ccc45)[C@@H]3C[C@H]12
inactive: NCI-H23 lung 95.9% | NCI-H226 lung 94.5% | NCI-H460 lung 99.7% | HOP-92 NSCLC 78% | A549/ATCC NSCLC 95.8% | 786-0 renal 108% | COLO 205 colon 101%

O=NN(c1ccccc1)c1ccccc1
inactive: NCI-H23 lung 98.3% | NCI-H226 lung 95% | NCI-H322M lung 94.1% | NCI-H460 lung 102% | HOP-92 NSCLC 88.1% | NCI-H522 lung 105% | A549/ATCC NSCLC 96% | 786-0 renal 105% | COLO 205 colon 110%

CCOC(=O)P(=O)(OCC)OCC
inactive: NCI-H23 lung 112% | NCI-H226 lung 106% | NCI-H322M lung 82.6% | NCI-H460 lung 116% | HOP-92 NSCLC 94.9% | NCI-H522 lung 85.7% | A549/ATCC NSCLC 101% | 786-0 renal 113% | COLO 205 colon 112%

COC12CC3(C)C(C4=CC(=O)OC4)CCC3(O)C3CCC4=CC(=O)CCC4(CO1)C32 (stereo not given)
inactive: NCI-H23 lung 99% | NCI-H226 lung 101% | NCI-H322M lung 83% | NCI-H460 lung 113% | HOP-92 NSCLC 76.8% | A549/ATCC NSCLC 98.8% | 786-0 renal 94.5% | COLO 205 colon 116%

O=[N+]([O-])c1c(Cl)cc(Cl)c([N+](=O)[O-])c1Cl
inactive: NCI-H23 lung 98.3% | NCI-H226 lung 117% | NCI-H322M lung 119% | NCI-H460 lung 95.8% | HOP-92 NSCLC 99.6% | NCI-H522 lung 36.6% | A549/ATCC NSCLC 108% | 786-0 renal 126% | COLO 205 colon 96%

O=C1c2ccccc2C(=O)N1N1CC1c1ccccc1 (stereo not given)
inactive: NCI-H23 lung 96.3% | NCI-H226 lung 102% | NCI-H322M lung 92.5% | NCI-H460 lung 111% | NCI-H522 lung 85.9% | A549/ATCC NSCLC 98.8% | 786-0 renal 98.9% | COLO 205 colon 101%

COc1ccc(N)cc1OC
inactive: NCI-H23 lung 105% | NCI-H226 lung 107% | NCI-H322M lung 114% | NCI-H460 lung 119% | HOP-92 NSCLC 91.2% | A549/ATCC NSCLC 105% | 786-0 renal 102% | COLO 205 colon 109%

O=P(O)(Nc1ccccc1)Nc1ccccc1
inactive: NCI-H23 lung 91.1% | NCI-H322M lung 90.6% | HOP-62 NSCLC 83.3% | NCI-H460 lung 99.2% | HOP-92 NSCLC 89.1% | NCI-H522 lung 85.6% | A549/ATCC NSCLC 91% | 786-0 renal 93.7%

CC12CCC3C4CCC(=O)C=C4CCC3C1CC1CC(=O)OC12 (stereo not given)
inactive: NCI-H23 lung 96.2% | NCI-H322M lung 89.9% | NCI-H460 lung 104% | HOP-92 NSCLC 92.7% | NCI-H522 lung 79% | A549/ATCC NSCLC 84.5% | 786-0 renal 107%

C(=NC1CCCCC1)=NC1CCCCC1
inactive: NCI-H23 lung 106% and 31.1% | NCI-H322M lung 117% and 99.1% | HOP-62 NSCLC 109% and 86.8% | NCI-H460 lung 107% and 100% | HOP-92 NSCLC 92.8% and 62.3% | NCI-H522 lung 91.8% and 85.2% | A549/ATCC NSCLC 111% and 87% | 786-0 renal 104% and 87.1% | COLO 205 colon 115% and 88.6%

Oc1ccccc1C=NCCN=Cc1ccccc1O.[Fe]
inactive: NCI-H23 lung 86.1% | NCI-H322M lung 111% | HOP-62 NSCLC 74.9% | NCI-H460 lung 59.7% | HOP-92 NSCLC 98.7% | NCI-H522 lung 47.5% | A549/ATCC NSCLC 61.6% | 786-0 renal 102% | COLO 205 colon 108%
